Test systems include DU-145 prostate; K-562 leukemia; MALME-3M melanoma; MDA-MB-231 breast; RXF 393 renal; SF-268 CNS; SF-295 CNS; SF-539 CNS; UACC-257 melanoma; M14 melanoma.
Holding throughout (test): NCI-60 one-dose screen, 48 h (100 = growth as untreated, 0 = no growth, -100 = all killed)
What all share (conditions): 10 µM unless noted

Structures are written as SMILES. About 83,000 compounds went through this panel and 20% of them were active in at least one assay; those are over-represented in the sample as a whole.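 In brief: 96-well plates, 48 h treatment, single concentration, percent growth endpoint.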 Values without a mark were called inactive. Active and inactive are the calls of the source. How the source made its calls: active means growth percent below 10; inactive means the rest.

`Cc1ccc2cnc(N)c(C#Cc3cncc(C(=O)Nc4ccc(CN5CCN(C)CC5)c(C(F)(F)F)c4)c3)c2c1`: the growth is -95.8% (active) in the assay on DU-145 prostate; -50.5% (active) in the assay with K-562 leukemia; -83.4% (active) with MALME-3M melanoma; -94.8% (active) in the assay on MDA-MB-231 breast; -93% (active) in the assay on RXF 393 renal; -69% (active) with SF-268 CNS. In addition, the growth with SF-295 CNS is -87.2% (active); with SF-539 CNS, -99.2% (active); in the assay on UACC-257 melanoma, -64.7% (active); in the assay on M14 melanoma, -62.2% (active).

With `Cn1c2c(Cl)c(Cl)ccc2c2ccn3c(=O)c4ccccc4nc3c21`, the growth in the assay with DU-145 prostate is 120%; in the assay on K-562 leukemia, 109%; in the assay with MALME-3M melanoma, 102%; in the assay with MDA-MB-231 breast, 99.5%; with RXF 393 renal, 117%; in the assay on SF-268 CNS it was 105%. For the same molecule, the growth in the assay on SF-295 CNS was 102%; in the assay with SF-539 CNS, 95.7%; in the assay with UACC-257 melanoma, 97%; in the assay on M14 melanoma it was 101%.

In the case of `COC1/C=C\OC2(C)Oc3c(C)c(O)c4c(O)c(c(CN(C)CCO)c(O)c4c3C2=O)NC(=O)/C(C)=C\C=C/C(C)C(O)C(C)C(O)C(C)C(OC(C)=O)C1C` (stereo not given), the growth is 116% in the assay on DU-145 prostate; 92.3% in the assay with K-562 leukemia; 84.2% in the assay with MALME-3M melanoma; 108% in the assay on MDA-MB-231 breast; 98.5% with RXF 393 renal; 97.3% with SF-268 CNS. Moreover, the growth with SF-295 CNS was 113%; in the assay on SF-539 CNS it was 91.1%; with UACC-257 melanoma, 105%; with M14 melanoma, 105%.

Consider `CCCCCCCCCCCCCCCC(=O)OCC1OC(n2cnc3c(=S)nc(N)[nH]c32)C(OC(=O)CCCCCCCCCCCCCCC)C1OC(=O)CCCCCCCCCCCCCCC` (stereo not given), for which the growth was 39.8% with DU-145 prostate; 15.9% with K-562 leukemia; 82.6% in the assay with MALME-3M melanoma; 47.4% in the assay with MDA-MB-231 breast; 164% with RXF 393 renal; 67.2% with SF-268 CNS. Moreover, the growth in the assay with SF-295 CNS is 21.1%; in the assay with SF-539 CNS, 79.9%; in the assay with UACC-257 melanoma, 88.7%; in the assay with M14 melanoma, 34.1%.

On to `CC[C@@H](C)OC(=O)c1nn(C(C)=O)c2ccccc12`, for which the growth in the assay with DU-145 prostate is 107%; in the assay with K-562 leukemia, 112%; in the assay on MALME-3M melanoma, 109%; in the assay with MDA-MB-231 breast, 98.8%; in the assay with RXF 393 renal it was 99.4%; in the assay with SF-268 CNS, 104%. The growth was 93.1% with SF-295 CNS, 105% with SF-539 CNS, 101% in the assay on UACC-257 melanoma and 102% with M14 melanoma.

Take `COc1ccc(S(=O)(=O)NCCNc2nccc(-c3c(-c4cccc([N+](=O)[O-])c4)nc4sccn34)n2)cc1`: the growth in the assay with DU-145 prostate is 80%; with K-562 leukemia, 76.1%; in the assay on MALME-3M melanoma, 111%; in the assay with MDA-MB-231 breast, 82.9%; in the assay on RXF 393 renal, 78%; in the assay on SF-268 CNS it was 66.4%. Also, the growth is 90.6% in the assay with SF-295 CNS, 99.3% in the assay with SF-539 CNS, 106% in the assay with UACC-257 melanoma and 102% with M14 melanoma.

For `CCCCCCCCCCCCCCCCCCNC(=O)[C@H]1CSC(c2ccc(F)c(OC)c2)N1` (stereo not given in full), the growth in the assay with DU-145 prostate was 26.5%; with K-562 leukemia, -56.3% (active); with MALME-3M melanoma, -91.2% (active); in the assay on MDA-MB-231 breast it was -83.4% (active); in the assay on RXF 393 renal it was -93.6% (active); in the assay on SF-268 CNS, -69.9% (active). The growth in the assay on SF-295 CNS is 30.8%; in the assay with SF-539 CNS it was -61.9% (active); with UACC-257 melanoma, -61.7% (active); in the assay on M14 melanoma it was -90.8% (active).

As for `COCCCN=C(N)c1ccc(NC(=O)c2ccc(C(=O)Nc3ccc(C(N)=NCCCOC)cc3)cc2)cc1`, the growth in the assay on DU-145 prostate was 148%; with K-562 leukemia it was 66.8%; with MALME-3M melanoma, 75.5%; in the assay with MDA-MB-231 breast it was 112%; with RXF 393 renal it was 142%; in the assay with SF-268 CNS, 103%. The growth is 93.7% with SF-295 CNS, 98.5% in the assay with SF-539 CNS, 121% in the assay with UACC-257 melanoma and 80.3% in the assay with M14 melanoma.

Take `O=C1C(=O)N(CCCCn2cc(CO)nn2)c2ccccc21`: the growth was 108% in the assay with DU-145 prostate; 98.4% in the assay on K-562 leukemia; 97.7% with MALME-3M melanoma; 98.2% in the assay on MDA-MB-231 breast; 99.7% in the assay on RXF 393 renal; 101% in the assay with SF-268 CNS. Further, the growth in the assay with SF-295 CNS was 102%; in the assay with SF-539 CNS, 101%; in the assay with UACC-257 melanoma, 105%; in the assay on M14 melanoma, 94.5%.

As for `Cc1nn(-c2ccccc2)c2nc(C)n(-c3ccc(Br)cc3)c(=O)c12`, the growth with DU-145 prostate was 8.77% (active); in the assay with K-562 leukemia, 9.29% (active); with MALME-3M melanoma it was 45.9%; in the assay with MDA-MB-231 breast it was 50.3%; in the assay on RXF 393 renal, -15.8% (active); in the assay with SF-268 CNS, 51.2%. Moreover, the growth in the assay on SF-295 CNS was 4.98% (active); with SF-539 CNS it was -5.52% (active); in the assay with UACC-257 melanoma, 60%; in the assay with M14 melanoma it was 9.88% (active).

In the case of `CCCCCCCCCCCCCCCCCCNC(=O)[C@H]1CSC(c2ccc(OC)c(F)c2)N1` (stereo not given in full), the growth in the assay with DU-145 prostate was 67.1%; in the assay with K-562 leukemia, 0.509% (active); in the assay on MALME-3M melanoma, -57.4% (active); with MDA-MB-231 breast it was -42.8% (active); with RXF 393 renal, -34% (active); with SF-268 CNS it was -61% (active). In addition, the growth is 87.5% with SF-295 CNS, -15.1% (active) with SF-539 CNS, 70.3% in the assay on UACC-257 melanoma and -76.7% (active) in the assay with M14 melanoma.

On to `O=C(CN1CCN(c2cc3c(cc2F)c(=O)c(C(=O)N/N=C/c2ccccc2)cn3C2CC2)CC1)N/N=C\c1ccccc1`, for which the growth in the assay with DU-145 prostate was 90.4%; with K-562 leukemia it was 56.6%; with MALME-3M melanoma, 120%; in the assay on MDA-MB-231 breast, 70.3%; in the assay on RXF 393 renal it was 72.7%; in the assay with SF-268 CNS, 72.5%. Also, the growth in the assay on SF-295 CNS was 74.8%; with SF-539 CNS, 76.2%; in the assay on UACC-257 melanoma, 99%; in the assay on M14 melanoma, 74.1%.
